In general, AC50 refers to the concentration at which the activity in the assay is half-maximal.

The record followed here is PubChem BioAssay (EPA / NIEHS).

Values joined by “and” are separate entries in the source; they are usually repeats but may differ in a detail not shown here. Equal values may be shown once. The source holds several records for some structures; these can differ, active in one and inactive in another. Active and inactive are the calls of the source. The calls were made as follows: active = hit-call score of the fitted dose curve at least 0.9, where 1 is the maximum; inactive = score below 0.9.

Read-out in assay [1]: Tissue plasminogen activator (tPA), PLAT (gene 5327)
As to the kind of experiment: BSK_BE3C_tPA: BioMAP Diversity Plus: BE3C Assay for Tissue plasminogen activator (tPA) Biomarker Activity (AID 2283041).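 As to outcome: tPA level quantified by ELISA one day after compound addition.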 Conditions: primary human bronchial epithelial cells; actives raise or lower the signal. An outline of the steps:
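Using human lung primary bronchial epithelial cells, tPA was measured by ELISA 24 h after dosing; data fitted relative to DMSO.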

Read-out in assay [2]: Interleukin-8 (IL8), CXCL8 (gene 3576)
As to the kind of experiment: BSK_CASM3C_IL8: BioMAP Diversity Plus: CASM3C Assay for Interleukin-8 (IL8) Biomarker Activity (AID 2283042).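 Also: IL-8 protein level quantified by ELISA.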 The note with it: primary human coronary artery smooth muscle cells; actives raise or lower the signal.

Read-out in assay [3]: Human Leukocyte Antigen - DR isotype (HLADR), HLA-DRA (gene 3122)
As to the kind of experiment: BSK_CASM3C_HLADR: BioMAP Diversity Plus: CASM3C Assay for Human Leukocyte Antigen - DR isotype (HLADR) Biomarker Activity (AID 2283043).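 Also: cell-surface HLA-DR protein level quantified by ELISA.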 The note with it: primary human coronary artery smooth muscle cells; actives raise or lower the signal.

Read-out in assay [4]: Macrophage colony-stimulating factor (MCSF), CSF1 (gene 1435)
As to the kind of experiment: BSK_CASM3C_MCSF: BioMAP Diversity Plus: CASM3C Assay for Macrophage colony-stimulating factor (MCSF) Biomarker Activity (AID 2283044).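 Also: M-CSF protein amount quantified by ELISA after 24 h exposure.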 The note with it: primary human coronary artery smooth muscle cells; actives raise or lower the signal.

Read-out in assay [5]: Low-density lipoprotein receptor (LDLR), LDLR (gene 3949)
The assay is described as follows: BSK_CASM3C_LDLR: BioMAP Diversity Plus: CASM3C Assay for Low-density lipoprotein receptor (LDLR) Biomarker Activity (AID 2283045).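 Also: LDLR protein level on the cell surface quantified by ELISA.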 Conditions: primary human coronary artery smooth muscle cells; actives raise or lower the signal.

Read-out in assay [6]: Monocyte Chemoattractant Protein-1 (MCP1), CCL2 (gene 6347)
As to the kind of experiment: BSK_CASM3C_MCP1: BioMAP Diversity Plus: CASM3C Assay for Monocyte Chemoattractant Protein-1 (MCP1) Biomarker Activity (AID 2283046).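 Also: MCP-1 level quantified by ELISA 24 h after dosing.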 The note with it: primary human coronary artery smooth muscle cells; actives raise or lower the signal.

Assay [7] in a line: BSK_CASM3C_Proliferation: Cell Proliferation Assessment in the BioMAP Diversity Plus: CASM3C Assay (AID 2283047).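 Also: sulforhodamine B total protein stain as relative cell number at 560 nm; sub-confluent cells exposed 48 h before staining; fitted both ways against DMSO so gain or loss of cell number.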 The note with it: primary human coronary artery smooth muscle cells.
Read-out in assay [8]: Monokine induced gamma interferon (MIG), CXCL9 (gene 4283)
As to the kind of experiment: BSK_CASM3C_MIG: BioMAP Diversity Plus: CASM3C Assay for Monokine induced gamma interferon (MIG) Biomarker Activity (AID 2283048).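 Also: MIG protein level measured by ELISA.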 The note with it: primary human coronary artery smooth muscle cells; actives raise or lower the signal.

Read-out in assay [9]: serum amyloid A (SAA), SAA1 (gene 6288)
As to the kind of experiment: BSK_CASM3C_SAA: BioMAP Diversity Plus: CASM3C Assay for serum amyloid A (SAA) Biomarker Activity (AID 2283049).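 Also: SAA protein level quantified by ELISA.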 Conditions: primary human coronary artery smooth muscle cells; actives raise or lower the signal.

Assay [10] can be described thus: BSK_CASM3C_SRB: Viability Assessment in the BioMAP Diversity Plus: CASM3C Assay (AID 2283050).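 Also: total protein by SRB staining as cytotoxicity measure in parallel cultures; cells exposed to compound for 24 h.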 Conditions: primary human coronary artery smooth muscle cells.

Turning to `CC1=CC2C3C=CC(C3)C2C1C` (stereo unspecified), the outcome in assay [1], in assay [2], in assay [3], in assay [4], in [5] and in [6] was inactive. Besides, the result in [7], in assay [8], in [9] and in [10] was inactive.

With `Cc1cc(O)c(C(C)(C)C)cc1C(C)(C)C`, the concentration at half-maximal activity (AC50) in assay [1] is 5.21 µM (active); in assay [2], 8.77 µM (active); in [3] it was 3.5 µM (active); in [4] it was 4.59 µM (active); in [5] it was 5.37 µM (active); in assay [6] it was 5.83 µM (active). For the same compound, the half-maximal activity concentration (AC50) in assay [7] is 3.85 µM (active); in [8], 12.5 µM (active); in assay [9] it was 4.22 µM (active); in assay [10], 4.99 µM (active).

`OCCCCC(F)(F)C(F)(F)C(F)(F)C(F)(F)F`: the result in assay [1], in assay [2], in assay [3], in assay [4], in [5] and in [6] was inactive. For the same compound, the outcome in [7], in [8], in assay [9] and in assay [10] was inactive.

As for `CC(C)CCCC(C)CCO` (stereo unspecified), the AC50 in [1] is 26 µM (active); in assay [3], 32.2 µM (active); in [4], 32.3 µM (active); in assay [5] it was 32.1 µM (active); in assay [6], 31.2 µM (active); in assay [7] it was 30.9 µM (active). Besides, the AC50 is 29.7 µM (active) in assay [8], 29.6 µM (active) in assay [9] and 32.2 µM (active) in [10]. Besides, in assay [2], the result was inactive.

Consider `Nc1cc([N+](=O)[O-])cc(Cl)c1O`, for which the outcome in [1], in assay [2], in assay [3], in [4], in assay [5] and in assay [6] was inactive. Besides, the outcome in [7], in [8], in [9] and in assay [10] was inactive.

With `O=C(O)CCC(F)(F)C(F)(F)C(F)(F)C(F)(F)C(F)(F)C(F)(F)C(F)(F)F`, the outcome in [1], in [2], in assay [3], in assay [4], in assay [5] and in assay [6] was inactive. For the same compound, the outcome in [7], in [8], in assay [9] and in assay [10] was inactive.

Take `C=CC(=O)OCC(F)(F)C(F)(F)C(F)(F)C(F)(F)C(F)(F)C(F)(F)C(F)(F)C(F)F`: the outcome in assay [1], in assay [2], in [3], in [4], in [5] and in assay [6] was inactive. For the same compound, the result in [7], in assay [8], in assay [9] and in [10] was inactive.

On to `NS(=O)(=O)C(F)(F)C(F)(F)C(F)(F)C(F)(F)C(F)(F)C(F)(F)F`, for which the half-maximal activity concentration (AC50) in assay [1] is 49 µM (active) and 47.5 µM (active). For the same compound, the outcome in assay [2], in assay [3], in assay [4], in assay [5], in [6] and in assay [7] was inactive. Further, the result in assay [8], in [9] and in assay [10] was inactive.

Turning to `OCCCC(F)(F)C(F)(F)C(F)(F)C(F)(F)C(F)(F)C(F)(F)C(F)(F)C(F)(F)F`, the AC50 in [1] was 49.7 µM (active) and 47.2 µM (active); in assay [2] it was 38.9 µM (active) and 35.8 µM (active); in [3], 50.3 µM (active) and 50.6 µM (active); in assay [4] it was 29.1 µM (active) and 35.6 µM (active); in assay [5] it was 43.9 µM (active) and 45.4 µM (active); in assay [6] it was 41.6 µM (active) and 42.8 µM (active). The concentration at half-maximal activity (AC50) in assay [7] is 21 µM (active) and 39.5 µM (active); in assay [8], 46.8 µM (active) and 44.5 µM (active); in assay [9] it was 45.1 µM (active) and 40.2 µM (active); in [10], 32 µM (active) and 48.6 µM (active).

Take `O=C(Cl)C(F)(F)C(F)(F)C(F)(F)C(F)(F)C(F)(F)C(F)(F)F`: the outcome in assay [1], in assay [2], in assay [3], in [4], in assay [5] and in assay [6] was inactive. The outcome in assay [7], in assay [8], in [9] and in [10] was inactive.

Take `Cc1ccc(O)c(-n2nc3ccccc3n2)c1`: the outcome in assay [1], in assay [2], in [3], in assay [4], in [5] and in assay [6] was inactive. In addition, the outcome in assay [7], in assay [8], in assay [9] and in assay [10] was inactive.

As for `O=S(=O)(O)CCC(F)(F)C(F)(F)C(F)(F)C(F)(F)C(F)(F)C(F)(F)C(F)(F)C(F)(F)F`, the result in assay [1], in [2], in assay [3], in assay [4], in [5] and in assay [6] was inactive. The result in [7], in [8], in assay [9] and in assay [10] was inactive.

Consider `NC(O)(C(F)(F)F)C(F)(F)F`, for which the result in assay [1], in assay [2], in [3], in [4], in [5] and in assay [6] was inactive. The result in assay [7], in [8], in assay [9] and in assay [10] was inactive. Further, the concentration at half-maximal activity (AC50) in assay [4] was 43.4 µM (active).

As for `OCC(F)(F)C(F)(F)C(F)(F)C(F)(F)C(F)(F)C(F)(F)CO`, the result in assay [1], in [2], in assay [3], in assay [4], in assay [5] and in assay [6] was inactive. For the same compound, the result in assay [7], in assay [8], in assay [9] and in [10] was inactive.

For `O=C(O)C(F)(F)C(F)(F)C(F)(F)OC(F)(C(F)(F)F)C(F)(F)F`, the result in assay [1], in assay [2], in assay [3], in assay [4], in assay [5] and in assay [6] was inactive. In addition, the outcome in [7], in assay [8], in [9] and in assay [10] was inactive.

For the compound `OCC(F)(F)C(F)(F)C(F)(F)CO`, the result in assay [1], in assay [2], in assay [3], in assay [4], in [5] and in assay [6] was inactive. The outcome in assay [7], in assay [8], in assay [9] and in assay [10] was inactive.

In the case of `O=C=Nc1cccc2c(N=C=O)cccc12`, the result in assay [1], in [2], in [3], in assay [4], in assay [5] and in [6] was inactive. Besides, the result in [7], in assay [8], in assay [9] and in assay [10] was inactive.
